Marburg entry inh: qHTS for inhibitors of binding or entry into cells for Marburg Virus; 1.8% of 300,000 active; Marburg virus pseudotyped entry inhibition, cell reporter; Potency, µM (top dose mostly 37.8 µM), usual class: inhibitors; calls by dose curve; tested in HEK293 cells
HCMV inh: qHTS Assay for inhibitors of the human cytomegalovirus (HCMV) | HFF cells, HCMV-luciferase reporter, 72 h; hits give low values | AID 1259415, 2018 | 4.5% of 410,000 active | activity change, negative = inhibition, % at 57.5 µM; in the data active = activity change below about -60%; inconclusive = no clear call, values can overlap the other calls; inactive = above about -39%
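Cell-based, HFFs, 1000 cells/well, 16 h 37C; cpds in DMSO + HCMV-luc, MOI 1 PFU/cell; 72 h 37C; OneGlo luminescence after 5 min RT; norm. to buffer vs Salinomycin 10uM.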
FMDV antiviral: High Throughput Screening for Foot and Mouth Disease Virus Antivirals; Potency, µM (highest dose often 57.9 µM), actives largely listed as inhibitors; 1.2% of 410,000 active; FMDV antiviral cell-based qHTS; calls by dose curve; tested in HEK293T cells; also: read-out not given here; nearly all actives have a fitted effect of over 45% in size
LASV entry inh: qHTS for Inhibitors of binding or entry into cells for Lassa Virus | Lassa virus pseudotype entry inhibition, cell reporter | 1.2% of 300,000 active | AID 540256, 2011 | Potency, µM (highest dose often 37.9 µM), usual class: inhibitors; calls by dose curve; tested in HEK293 cells; also: nearly all actives have a fitted effect of over 50% in size
HCV inh: qHTS Assay for Inhibitors of Hepatitis C Virus (HCV). Huh7.5.1 HCVcc-Cre infection, luciferase reporter, 44 h. Potency, µM (highest dose often 41.8 µM), most hits filed as inhibitors. 3.4% of 340,000 active; active = well fitted inhibition curve with a large enough effect; inconclusive = small, poorly fitted or top-dose-only effect, or another doubt; inactive = no such curve, though single readings can be large or run the other way
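Compounds are dispensed onto cells plated 4 h earlier at 1,000 per well, with HCVcc-Cre virus (about 0.5 moi) added next. Following 44 h of culture, luminescent signal is measured for 15 sec after 15 min with substrate at room temperature.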
Of the large screens only hits and unclear results are named; the others gave an inactive call. An excerpt weighted towards active compounds, which were near 7.9% of everything screened.

CC(=O)c1c(C)[nH]c(C(=O)Nc2cccc(S(=O)(=O)N3CCOCC3)c2)c1C	HCV inh inconclusive
CC1(C)N=C(N)N=C(N)N1c1ccc(CCCCc2ccccc2)cc1	HCMV inh -101, FMDV antiviral 3.5µM (no result: Marburg entry inh, LASV entry inh, HCV inh)
CCOc1ccc(S(=O)(=O)NC(C)(C)C)cc1-c1nc2c(C(C)(C)C)nn(C)c2c(=O)[nH]1	Marburg entry inh inconclusive, LASV entry inh 21µM, HCV inh 7.1µM (no result: FMDV antiviral)
CC(C)(C)n1nnnc1C(c1cccs1)N(Cc1cccnc1)Cc1ccccc1Cl (stereo not given)	Marburg entry inh inconclusive, HCV inh 10µM
Cc1cc(C)nc(SCc2nnc(SCC(=O)Nc3nc(-c4ccccc4)cs3)n2C)n1	FMDV antiviral inconclusive, HCV inh inconclusive
CC1(NC(=O)c2ccccc2)CCN(CCCc2ccccc2)C1=O (stereo not given)	HCV inh inconclusive (no result: Marburg entry inh, LASV entry inh)
COCc1ccc(C(=O)Nc2cccc(S(=O)(=O)N(C)c3ccccc3)c2)cc1	Marburg entry inh inconclusive, HCMV inh -96, FMDV antiviral inconclusive, LASV entry inh inconclusive, HCV inh 22µM
COC(=O)C1=C(C)N(Cc2ccccc2)C(=S)NC1c1cccc(C(F)(F)F)c1 (stereo not given)	none (no result: HCMV inh, FMDV antiviral, LASV entry inh, HCV inh)
COCCn1c(-c2ccc(Br)cc2)csc1=Nc1cccnc1	Marburg entry inh inconclusive, FMDV antiviral 31.6µM, HCV inh inconclusive (no result: LASV entry inh)
CC/C(=N\NC(=S)Nc1ccc(OC)cc1)c1ccc(OC(F)F)cc1	LASV entry inh inconclusive
O=C(NC1CCCC1)c1ccc(Cl)c(S(=O)(=O)N2CCCCC2)c1	HCV inh 35µM
Cc1ccc(C(=O)Nc2cccc(-c3nc(CNC(=O)[C@@H]4C[C@@H](C)NC(=S)N4)c(C)o3)c2)s1	none (no result: Marburg entry inh, HCMV inh, LASV entry inh, HCV inh)
COc1cccc2c1Oc1cc([N+](=O)[O-])cc(N(C)C(C)=O)c1C=C2	HCV inh inconclusive
c1cc(-c2cnc3cccnn23)c2cccnc2c1	HCMV inh -68.8 (no result: Marburg entry inh, LASV entry inh, HCV inh)
COc1cc(CC(=O)Nc2nc(-c3ccccc3)c(C(C)=O)s2)cc(OC)c1OC	LASV entry inh inconclusive, HCV inh 12.6µM
CCOC(=O)c1c(C)[nH]c(C)c1S(=O)(=O)NC(CC)CN1CCOCC1 (stereo not given)	none (no result: Marburg entry inh, LASV entry inh)
CC(NC(=O)CSC1=NCCS1)c1ccccc1 (stereo not given)	HCMV inh -76.0
CCc1ccc(OCC(=O)Nc2cc3oc4ccccc4c3cc2OC)cc1	FMDV antiviral inconclusive (no result: HCV inh)
COc1c(OC)c2occc2c2oc(=O)ccc12	none (no result: Marburg entry inh, HCMV inh, LASV entry inh, HCV inh)
Cc1csc(NC(=O)c2cc3c(s2)CCC3)n1	Marburg entry inh 12.6µM, LASV entry inh inconclusive
O=C(Nc1cccc(-c2nc3cc(Cl)ccc3o2)c1)c1cc([N+](=O)[O-])ccc1N1CCOCC1	HCMV inh -63.1 (no result: HCV inh)
O=C(CCc1ccc(S(=O)(=O)NCCc2ccccc2)cc1)N1CCN(Cc2ccc3c(c2)OCO3)CC1	HCMV inh -89 (no result: Marburg entry inh, FMDV antiviral, LASV entry inh, HCV inh)
CCCNC(=O)c1cc2nc(-c3ccc(Br)cc3)cc(C(F)(F)F)n2n1	none (no result: HCV inh)
O=C(COc1ccccc1)NC1CCN(Cc2ccccc2)CC1	Marburg entry inh inconclusive
CC1(C(=O)NS(=O)(=O)C2CC2)CCN(C(=O)c2ccc(F)c(Cl)c2)C1 (stereo not given)	none (no result: Marburg entry inh, LASV entry inh, HCV inh)
Cc1ccc2oc(C(=O)NCc3ccc4c(c3)OCO4)c(C)c2c1	LASV entry inh inconclusive
CN(C)c1ccc(-c2nccc(Nc3ccc(F)cc3)n2)cc1	none (no result: Marburg entry inh, HCMV inh, LASV entry inh, HCV inh)
COc1ccc(C2N(C(C)=O)CCCN2S(=O)(=O)c2ccc(C)cc2)cc1 (stereo not given)	HCMV inh -62, LASV entry inh inconclusive
COc1cccc(-n2nc(C#N)c(Cl)cc2=O)c1	Marburg entry inh inconclusive, HCMV inh -96.3, FMDV antiviral 11.2µM, LASV entry inh inconclusive, HCV inh inconclusive
COc1cccc(CNC(=O)COC(=O)CCc2cc(OC)c(OC)c(OC)c2)c1	none
O=C1c2cccc3c([N+](=O)[O-])ccc(c23)C(=O)N1Cc1cccnc1	Marburg entry inh inconclusive, HCMV inh -73.4, LASV entry inh inconclusive, HCV inh inconclusive
CCN(CC)S(=O)(=O)c1ccc2oc(SCc3ccc(F)cc3)nc2c1	Marburg entry inh inconclusive, HCMV inh inconclusive, FMDV antiviral inconclusive, LASV entry inh 11µM, HCV inh inconclusive
COc1ccc(CN2CCc3nnc(CCc4ccccc4)n3CC2)c(OC)c1C	none (no result: Marburg entry inh, HCMV inh, LASV entry inh, HCV inh)
COc1ccc(-n2c(C)cc(=O)[nH]c2=O)cc1	none
COC(=O)c1ccc2c(=O)n(Cc3ccco3)c(SCC(=O)Nc3cc(C)on3)nc2c1	HCMV inh -95 (no result: Marburg entry inh, LASV entry inh)
[O-]/[N+](=C/c1ccccc1)c1ccccc1	none (no result: Marburg entry inh, LASV entry inh)
CN[C@@H](CO)C(=O)NC[C@H]1O[C@@H](n2cnc3c(N)ncnc32)[C@H](O)[C@@H]1O	none (no result: Marburg entry inh, LASV entry inh, HCV inh)
COc1ccc2cc3cc(C(=O)Nc4ccccc4N4CCN(C)CC4)oc3nc2c1	FMDV antiviral inconclusive, HCV inh 10µM
CCNC(=O)Oc1ccc(-c2csnn2)cc1	FMDV antiviral 32µM
COc1cccc(-c2nn(C)c3sc(C(=O)NCc4ccccn4)cc23)c1	Marburg entry inh inconclusive, HCV inh 10µM
O=C(CNC(=O)c1ccc(Cl)cc1)OCC(=O)c1ccccc1	Marburg entry inh inconclusive
NS(=O)(=O)c1ccc(NC(=O)CN2CCN(S(=O)(=O)/C=C/c3ccccc3)CC2)cc1	HCMV inh -100
CSC1=NC(=O)C2=C3CC(C)(C)OCC3SC2=N1 (stereo not given)	none (no result: HCMV inh, FMDV antiviral, LASV entry inh, HCV inh)
O=C(NCc1ccc2c(c1)OCO2)OCc1ccccc1	none (no result: Marburg entry inh, LASV entry inh, HCV inh)
COC(=O)C(CC(=O)c1ccc(Cl)cc1)c1ccccc1 (stereo not given)	HCMV inh -101.1, LASV entry inh inconclusive
COC(=O)CC=C1c2ccccc2OC[C@@H](OC)[C@H]1C	none (no result: HCMV inh, FMDV antiviral, LASV entry inh, HCV inh)
O=C(c1cnn2c(C(F)F)cc(-c3ccccc3)nc12)N1CCN(Cc2ccc3c(c2)OCO3)CC1	Marburg entry inh inconclusive, FMDV antiviral 28µM, HCV inh 11µM
O=S(=O)(Nc1cccc(-c2ccc(N3CCCCCC3)nn2)c1)c1ccccc1Cl	HCMV inh -76, HCV inh 11µM (no result: Marburg entry inh, LASV entry inh)
COc1cccc(CNc2nc3cc(-c4cnn(Cc5ccccc5)c4)sc3c(=O)n2C)c1	HCMV inh -82, FMDV antiviral 14µM (no result: Marburg entry inh, LASV entry inh, HCV inh)
COc1ccc(CN2C(=O)C(C)Nc3ncnc(N4CCOCC4)c32)cc1 (stereo not given)	HCMV inh -65 (no result: Marburg entry inh, LASV entry inh)
Cc1cccc(OCC(=O)Nc2ccccc2C(=O)OCc2cc(=O)n3nc(C4CC4)sc3n2)c1	LASV entry inh inconclusive (no result: Marburg entry inh, HCV inh)
CCc1nc2c(c(=O)c3ccccc3n2C)c(=O)n1C1CCCCCC1	HCMV inh -63.1, LASV entry inh inconclusive, HCV inh inconclusive
COc1ccc(N(CC(=O)Nc2ccc(Cl)cc2C)S(=O)(=O)c2ccccc2)c(OC)c1	Marburg entry inh inconclusive, HCMV inh -71, LASV entry inh inconclusive (no result: HCV inh)
